# Assay results reported in PubChem BioAssay AID1159580 (chemical genetic matrix, 2015).
# The campaign covered roughly 5,500 compounds. About 2,000 (36%) were called active. About 18% were inconclusive and are not listed. Some of the results follow. Unmarked numbers belong to inactive results. Cut-off read from the data, not from the text of the source: active = normalized growth mostly below about 0.91 (no sharp cut-off); inconclusive = no clear call, values can overlap the other calls; inactive = mostly above about 0.92.
# Assay: chemical genetic growth profiling, strain panel (AID 1159580);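 note: tested at 20 µM; growth read once vehicle control cultures reached saturation at 30 °C; 1 = growth at the plate median or of vehicle wells; lower values mean less growth of the strain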
# Settings: growth OD
compound,measurement,setting,value
O=C(O[C@@H]1Cc2c(O)cc(O)cc2O[C@@H]1c1cc(O)c(=O)c2c(O)c(O)cc([C@H]3Oc4cc(O)cc(O)c4C[C@H]3OC(=O)c3cc(O)c(O)c(O)c3)c2c1)c1cc(O)c(O)c(O)c1,normalized growth,"S. cerevisiae deletion strains, locus YJR075W, strain HOC1, stronger effect = lower value",0.753 (active)
same,normalized growth,"S. cerevisiae deletion strains, locus YKL009W, strain mrt4, stronger effect = lower value",1.06
same,normalized growth,"S. cerevisiae deletion strains, locus YKL068W, stronger effect = lower value",1.04
same,normalized growth,"S. cerevisiae deletion strains, locus YKL085W, strain MDH1 (second series), stronger effect = lower value",1.05
same,normalized growth,"S. cerevisiae deletion strains, locus YKL085W, strain MDH1, stronger effect = lower value",1.05
same,normalized growth,"S. cerevisiae deletion strains, locus YKL160W, strain elf1, stronger effect = lower value",0.71 (active)
same,normalized growth,"S. cerevisiae deletion strains, locus YKL190W, strain CNB1, stronger effect = lower value",0.637 (active)
same,normalized growth,"S. cerevisiae deletion strains, locus YKR001C, strain vps1, stronger effect = lower value",0.979
same,normalized growth,"S. cerevisiae deletion strains, locus YKR026C, strain gcn3, stronger effect = lower value",0.971
same,normalized growth,"S. cerevisiae deletion strains, locus YKR091W, strain srl3, stronger effect = lower value",0.927 (active)
same,normalized growth,"S. cerevisiae deletion strains, locus YLL001W, strain dnm1, stronger effect = lower value",0.614 (active)
same,normalized growth,"S. cerevisiae deletion strains, locus YLL026W, stronger effect = lower value",0.553 (active)
same,normalized growth,"S. cerevisiae deletion strains, locus YLL041C, strain sdh2, stronger effect = lower value",0.661 (active)
same,normalized growth,"S. cerevisiae deletion strains, locus YLR027C, strain aat2, stronger effect = lower value",0.407 (active)
same,normalized growth,"S. cerevisiae deletion strains, locus YLR039C, strain RIC1, stronger effect = lower value",0.598 (active)
same,normalized growth,"S. cerevisiae deletion strains, locus YLR058C, strain SHM2, stronger effect = lower value",0.525 (active)
same,normalized growth,"S. cerevisiae deletion strains, locus YLR102C, strain apc9, stronger effect = lower value",1.04
same,normalized growth,"S. cerevisiae deletion strains, locus YLR113W, strain HOG1, stronger effect = lower value",1.12
same,normalized growth,"S. cerevisiae deletion strains, locus YLR221C, strain rsa3, stronger effect = lower value",0.573 (active)
same,normalized growth,"S. cerevisiae deletion strains, locus YLR258W, strain gsy2, stronger effect = lower value",0.523 (active)
same,normalized growth,"S. cerevisiae deletion strains, locus YLR262C, strain YPT6 (second series), stronger effect = lower value",0.539 (active)
same,normalized growth,"S. cerevisiae deletion strains, locus YLR262C, strain YPT6, stronger effect = lower value",0.69
same,normalized growth,"S. cerevisiae deletion strains, locus YLR268W, strain sec22, stronger effect = lower value",0.81 (active)
same,normalized growth,"S. cerevisiae deletion strains, locus YLR320W, strain mms22, stronger effect = lower value",0.619 (active)
same,normalized growth,"S. cerevisiae deletion strains, locus YLR330W, strain CHS5, stronger effect = lower value",0.898 (active)
same,normalized growth,"S. cerevisiae deletion strains, locus YLR342W, strain FKS1 (second series), stronger effect = lower value",0.449 (active)
same,normalized growth,"S. cerevisiae deletion strains, locus YLR342W, strain FKS1, stronger effect = lower value",0.447 (active)
same,normalized growth,"S. cerevisiae deletion strains, locus YLR357W, strain rsc2, stronger effect = lower value",0.602 (active)
same,normalized growth,"S. cerevisiae deletion strains, locus YLR370C, strain arc18, stronger effect = lower value",0.499 (active)
same,normalized growth,"S. cerevisiae deletion strains, locus YLR371W, strain rom2, stronger effect = lower value",0.849 (active)
same,normalized growth,"S. cerevisiae deletion strains, locus YLR384C, strain iki3, stronger effect = lower value",0.713 (active)
same,normalized growth,"S. cerevisiae deletion strains, locus YLR418C, strain cdc73, stronger effect = lower value",0.583 (active)
same,normalized growth,"S. cerevisiae deletion strains, locus YML016C, strain PPZ1, stronger effect = lower value",0.482 (active)
same,normalized growth,"S. cerevisiae deletion strains, locus YML032C, strain rad52, stronger effect = lower value",1.05
same,normalized growth,"S. cerevisiae deletion strains, locus YML120C, strain ndi1, stronger effect = lower value",0.634 (active)
same,normalized growth,"S. cerevisiae deletion strains, locus YML124C, strain tub3, stronger effect = lower value",1.02
same,normalized growth,"S. cerevisiae deletion strains, locus YMR058W, strain fet3, stronger effect = lower value",0.101 (active)
same,normalized growth,"S. cerevisiae deletion strains, locus YMR078C, strain ctf18, stronger effect = lower value",1.02
same,normalized growth,"S. cerevisiae deletion strains, locus YMR125W, strain sto1, stronger effect = lower value",1.04
same,normalized growth,"S. cerevisiae deletion strains, locus YMR129W, stronger effect = lower value",0.604 (active)
same,normalized growth,"S. cerevisiae deletion strains, locus YMR205C, strain PFK2, stronger effect = lower value",0.353 (active)
same,normalized growth,"S. cerevisiae deletion strains, locus YMR223W, strain ubp8, stronger effect = lower value",0.979
same,normalized growth,"S. cerevisiae deletion strains, locus YMR231W, strain pep5, stronger effect = lower value",0.158 (active)
same,normalized growth,"S. cerevisiae deletion strains, locus YMR263W, strain SAP30, stronger effect = lower value",0.723 (active)
same,normalized growth,"S. cerevisiae deletion strains, locus YMR307W, strain GAS1, stronger effect = lower value",0.481 (active)
same,normalized growth,"S. cerevisiae deletion strains, locus YNL067W, strain RPL9B, stronger effect = lower value",0.699 (active)
same,normalized growth,"S. cerevisiae deletion strains, locus YNL071W, strain lat1, stronger effect = lower value",0.607 (active)
same,normalized growth,"S. cerevisiae deletion strains, locus YNL128W, strain TEP1, stronger effect = lower value",0.351 (active)
same,normalized growth,"S. cerevisiae deletion strains, locus YNL153C, strain GIM3, stronger effect = lower value",0.741 (active)
same,normalized growth,"S. cerevisiae deletion strains, locus YNL183C, strain NPR1, stronger effect = lower value",0.983
same,normalized growth,"S. cerevisiae deletion strains, locus YNL209W, strain ssb2, stronger effect = lower value",0.149 (active)
same,normalized growth,"S. cerevisiae deletion strains, locus YNL233W, strain BNI4, stronger effect = lower value",0.768 (active)
same,normalized growth,"S. cerevisiae deletion strains, locus YNL248C, strain rpa49, stronger effect = lower value",0.863 (active)
same,normalized growth,"S. cerevisiae deletion strains, locus YNL250W, strain rad50, stronger effect = lower value",1.02
same,normalized growth,"S. cerevisiae deletion strains, locus YNL271C, strain bni1, stronger effect = lower value",1.03
same,normalized growth,"S. cerevisiae deletion strains, locus YNL298W, strain CLA4, stronger effect = lower value",1.03
same,normalized growth,"S. cerevisiae deletion strains, locus YNL307C, strain MCK1, stronger effect = lower value",1.04
same,normalized growth,"S. cerevisiae deletion strains, locus YNL322C, strain KRE1 (second series), stronger effect = lower value",0.857 (active)
same,normalized growth,"S. cerevisiae deletion strains, locus YNL322C, strain KRE1, stronger effect = lower value",0.569 (active)
same,normalized growth,"S. cerevisiae deletion strains, locus YNR049C, strain mso1, stronger effect = lower value",0.913 (active)
same,normalized growth,"S. cerevisiae deletion strains, locus YNR052C, strain pop2, stronger effect = lower value",0.975
same,normalized growth,"S. cerevisiae deletion strains, locus YOL006C, strain TOP1, stronger effect = lower value",0.216 (active)
same,normalized growth,"S. cerevisiae deletion strains, locus YOL012C, strain htz1",0.378
same,normalized growth,"S. cerevisiae deletion strains, locus YOL147C, strain pex11, stronger effect = lower value",1.01
same,normalized growth,"S. cerevisiae deletion strains, locus YOR001W, strain rrp6, stronger effect = lower value",0.57 (active)
same,normalized growth,"S. cerevisiae deletion strains, locus YOR061W, strain CKA2, stronger effect = lower value",0.848 (active)
same,normalized growth,"S. cerevisiae deletion strains, locus YOR069W, strain VPS5, stronger effect = lower value",0.891 (active)
same,normalized growth,"S. cerevisiae deletion strains, locus YOR070C, strain gyp1, stronger effect = lower value",0.495 (active)
same,normalized growth,"S. cerevisiae deletion strains, locus YOR080W, strain dia2, stronger effect = lower value",0.286 (active)
same,normalized growth,"S. cerevisiae deletion strains, locus YOR083W, strain WHI5, stronger effect = lower value",0.543 (active)
same,normalized growth,"S. cerevisiae deletion strains, locus YOR106W, strain vam3, stronger effect = lower value",0.119 (active)
same,normalized growth,"S. cerevisiae deletion strains, locus YOR136W, strain idh2, stronger effect = lower value",0.99
same,normalized growth,"S. cerevisiae deletion strains, locus YOR144C, strain elg1, stronger effect = lower value",1.01
same,normalized growth,"S. cerevisiae deletion strains, locus YOR184W, strain ser1, stronger effect = lower value",0.857 (active)
same,normalized growth,"S. cerevisiae deletion strains, locus YOR231W, strain MKK1, stronger effect = lower value",1.04
same,normalized growth,"S. cerevisiae deletion strains, locus YOR265W, strain rbl2, stronger effect = lower value",0.658 (active)
same,normalized growth,"S. cerevisiae deletion strains, locus YOR270C, strain vph1, stronger effect = lower value",0.223 (active)
same,normalized growth,"S. cerevisiae deletion strains, locus YOR290C, strain snf2, stronger effect = lower value",0.496 (active)
same,normalized growth,"S. cerevisiae deletion strains, locus YOR316C, strain cot1, stronger effect = lower value",1.04
same,normalized growth,"S. cerevisiae deletion strains, locus YPL051W, strain arl3, stronger effect = lower value",0.263 (active)
same,normalized growth,"S. cerevisiae deletion strains, locus YPL055C, strain LGE1, stronger effect = lower value",0.473 (active)
same,normalized growth,"S. cerevisiae deletion strains, locus YPL078C, strain atp4, stronger effect = lower value",0.705 (active)
same,normalized growth,"S. cerevisiae deletion strains, locus YPL106C, strain sse1, stronger effect = lower value",0.593 (active)
same,normalized growth,"S. cerevisiae deletion strains, locus YPL240C, strain hsp82, stronger effect = lower value",0.679 (active)
same,normalized growth,"S. cerevisiae deletion strains, locus YPL241C, strain CIN2, stronger effect = lower value",0.922 (active)
same,normalized growth,"S. cerevisiae deletion strains, locus YPL256C, strain CLN2, stronger effect = lower value",1.15
same,normalized growth,"S. cerevisiae deletion strains, locus YPR119W, strain clb2, stronger effect = lower value",1.03
same,normalized growth,"S. cerevisiae deletion strains, locus YPR141C, strain kar3, stronger effect = lower value",1.03
same,normalized growth,"S. cerevisiae deletion strains, locus YPR163C, strain tif3, stronger effect = lower value",1.02
same,normalized growth,"S. cerevisiae deletion strains, locus YPR167C, strain met16, stronger effect = lower value",1.02
same,normalized growth,"S. cerevisiae deletion strains, strain wtn01, stronger effect = lower value",0.808 (active)
same,normalized growth,"S. cerevisiae strains, strain wild type, stronger effect = lower value",0.491 (active)
